Experimental data taken from the supplement of paper PMC6555819.

Assays:
Assay in all cases: PBM binding z-score (relative to random genomic background probes); higher = stronger binding; sequences stand for … in GC…GCGATTGACAGCGTAGAATGAAGG
[1] = tested on: PPARg:RXRa DBDmut IVT, anti-RXR (DBD mutation: RXRa K156A/R161A, NR concentration 270 nM, RXRa partner concentration 90 nM)
Method in brief: (§1)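 Binding z-scores take random background probes as their reference. They come from custom Agilent 4×180K protein-binding microarrays incubated 1 h with ligand-free nuclear receptor dimers, with antibodies against each partner (one per run) detecting binding. Scanned fluorescence was regression-normalized.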

[2] = tested on: PPARg:RXRa IVT, anti-PPARg (NR concentration 270 nM, RXRa partner concentration 90 nM)
Method in brief: as §1

[3] = tested on: PPARg DBDmut:RXRa IVT, anti-PPARg (DBD mutation: PPARg1 K132A/R137A, NR concentration 270 nM, RXRa partner concentration 90 nM)
Method in brief: as §1

[4] = tested on: PPARg DBDmut IVT, anti-PPARg (DBD mutation: PPARg1 K132A/R137A, NR concentration 270 nM)
Method in brief: as §1

[5] = tested on: PPARg homodimer (NR concentration 180 nM)
Method in brief: as §1

[6] = tested on: PXR:RXRa (NR concentration 270 nM, RXRa partner concentration 90 nM)
Method in brief: as §1

[7] = tested on: PXR homodimer (NR concentration 270 nM)
Method in brief: as §1

[8] = tested on: RARa:RXR (NR concentration 270 nM, RXRa partner concentration 90 nM)
Method in brief: as §1

[9] = tested on: RARa homodimer (NR concentration 270 nM)
Method in brief: as §1

[10] = tested on: RARb:RXRa (NR concentration 270 nM, RXRa partner concentration 90 nM)
Method in brief: as §1

[11] = tested on: RARb homodimer (NR concentration 270 nM)
Method in brief: as §1

[12] = tested on: RARg:RXRa (NR concentration 270 nM, RXRa partner concentration 90 nM)
Method in brief: as §1

[13] = tested on: RARg homodimer (NR concentration 270 nM)
Method in brief: as §1

[14] = tested on: RXRa DBDmut IVT, anti-RXR (DBD mutation: RXRa K156A/R161A, NR concentration 90 nM)
Method in brief: as §1

[15] = tested on: RXRa homodimer (NR concentration 180 nM)
Method in brief: as §1

[16] = tested on: THRa:RXRa (NR concentration 90 nM, RXRa partner concentration 90 nM)
Method in brief: as §1

[17] = tested on: THRa homodimer (NR concentration 90 nM)
Method in brief: as §1

[18] = tested on: VDR homodimer (NR concentration 270 nM)
Method in brief: as §1

Sequence | PBM binding z-score [1] | PBM binding z-score [2] | PBM binding z-score [3] | PBM binding z-score [4] | PBM binding z-score [5] | PBM binding z-score [6] | PBM binding z-score [7] | PBM binding z-score [8] | PBM binding z-score [9] | PBM binding z-score [10] | PBM binding z-score [11] | PBM binding z-score [12] | PBM binding z-score [13] | PBM binding z-score [14] | PBM binding z-score [15] | PBM binding z-score [16] | PBM binding z-score [17] | PBM binding z-score [18]
GCGACTGGGGCATCAGCAGGTTATCATAACTTAA | 3.69 | 3.13 | -0.424 | -0.757 | 0.000895 | 0.377 | -0.554 | 0.458 | -0.474 | 0.845 | 0.979 | 0.933 | 0.586 | -0.0902 | 0.555 | 1.05 | -0.305 | -0.259
CCTACTGGGCCAAGGTCAGTGATCAGTCAAAGCA | 3.15 | 4.03 | 0.453 | -1.43 | 1.3 | 1.14 | -0.136 | 1.75 | -0.243 | 2.89 | 2.89 | 2.37 | 2.48 | -0.721 | 1.4 | 2.31 | 1.15 | 0.568
GTACCAAGGCGAATAGGTCGTTGATGAGTAGGCG | -0.264 | -0.208 | -0.611 | -1.17 | -0.305 | -0.106 | -0.0295 | 0.507 | -0.623 | 0.291 | 0.278 | 0.265 | 0.191 | -0.465 | 0.543 | 0.0285 | -0.524 | -0.0798
ATCGAAAGGTCGACGAGGTAAGTATACACCGTTT | 0.556 | 1.6 | 0.911 | 0.688 | 1.42 | 2.3 | 0.185 | 3.12 | 0.419 | 3.66 | 2.39 | 3.89 | 3.66 | 1.2 | 4.03 | 3.14 | 0.239 | 0.679
ATCTCTATGTAAAGTTCAGTGAAAGATCGATAGA | -0.231 | 0.863 | 0.912 | 1.04 | 1.11 | 1.92 | 2.03 | 1.18 | 1.46 | 2.55 | 2.23 | 2.06 | 2.29 | 1.3 | 1.08 | 0.757 | -0.304 | 2.03
TTACCAAGGTGAGCTGCGGTCGTTGATCCAACTC | 0.329 | 1.64 | 0.125 | -0.586 | -0.584 | 1.38 | -0.459 | 0.61 | -0.775 | 1.07 | 0.677 | 0.0521 | 0.0746 | -0.731 | 0.198 | 2.28 | 0.255 | -0.523
ACAGACAGGTGTGTGAAGGTAACTCAGCTGGACG | -0.215 | -0.0763 | -0.159 | -0.168 | -0.299 | -0.399 | -0.457 | -0.395 | -0.0972 | -0.265 | -0.271 | -0.0907 | -0.134 | -0.313 | 0.0111 | -0.0622 | -0.902 | -0.49
GGAACGAGGGCATTCGAGTTTATAGCATGGCGAT | 2.91 | 2.31 | -0.439 | -0.834 | -0.0637 | 5.87 | 7.33 | 1.14 | -0.16 | 1.9 | 0.829 | 1.22 | 1.53 | 3.83 | 0.915 | 3.48 | -0.483 | 4.64
CCTATTAGTGGACCATAAGGGCAACCGAAGCTCG | 1.43 | 0.991 | 0.0446 | -0.555 | 0.856 | 0.215 | 0.612 | 0.424 | 0.803 | 1.22 | 1.53 | 0.433 | 0.657 | 0.115 | 0.31 | 1.38 | 0.862 | 0.415
TCTATTTGGTCAAAGGTCACACACTCGAAATGCG | 3.39 | 6.25 | 3.22 | 2.73 | 5.3 | 5.91 | 1.76 | 7.03 | 3.85 | 5.42 | 5.34 | 7.07 | 6.16 | 2.49 | 7.9 | 4.24 | 2.77 | 2.96
CCTCGGAGGACAGAGGGTCAGAGCTGTCCGCTTT | -0.421 | 0.141 | -1.61 | -1.81 | 0.33 | 0.62 | -0.49 | 1.14 | -0.305 | 2.22 | 2.47 | 2.45 | 2.4 | -0.382 | 1.6 | 1.69 | -0.314 | -0.0777
TAGCCTAGGTCATTGGGGCAGTATAGTACGCATC | 3 | 4.45 | 0.832 | 0.251 | 1.66 | 1.89 | 0.425 | 2.52 | 0.554 | 3.83 | 3.31 | 3.93 | 4.23 | 1.67 | 2.99 | 2.96 | 1.28 | 1.8
ATCTCTAGGTAAGACTCAGTTCAGTCAAGAACGC | 1.92 | 1.14 | 0.571 | 0.277 | 1.18 | 1.32 | 1.41 | 0.474 | 1.34 | 0.511 | 0.982 | 0.387 | 0.453 | 0.696 | 0.195 | 1.18 | 0.902 | 1.48
GCAGACAGGTGAAACTCAGGTAACTCAGGGTGGC | 0.904 | 0.656 | -0.318 | -0.994 | -0.214 | 0.118 | -0.356 | 0.625 | -0.536 | 0.901 | 0.42 | 1.03 | 0.566 | -0.185 | 0.901 | 2.7 | 0.521 | -0.73
ATCACTAGGTAAGACTCAGTTCAGTGAAGAACGC | 3.04 | 2.02 | 0.271 | 1.07 | 0.437 | 0.891 | 0.972 | 0.026 | 1.03 | 0.143 | 0.405 | 0.282 | 0.333 | 0.204 | -0.0584 | 0.526 | 0.536 | 1.28
